HT1080 IDH1KD tx: qHTS for induction of synthetic lethality in tumor cells producing 2HG: qHTS for the HT-1080-IDH1KD cell line | AID 686971, 2013 | Potency, µM (highest dose often 46.1 µM), inactives show at the top dose activity, negative = toxicity, actives largely listed as cytotoxic | HT-1080 IDH1 knockdown viability, ATP luminescence, 48 h | 360,000 tested, 2% active;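 further: potency means the concentration at half of the fitted maximal effect; 0% = DMSO wells and -100% = cell-free medium wells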
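% activity derives from luminescence (CellTiter-Glo), normalised to DMSO and no-cell wells. HT-1080-IDH1KD cells, 750/well, had 48 h compound exposure at 37 °C.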
TDP1 cell CPT: qHTS for Inhibitors of human tyrosyl-DNA phosphodiesterase 1 (TDP1): qHTS in cells in presence of CPT; chicken DT40 Tdp1-/-;hTDP1 cells + 20 nM CPT, ATP luminescence, 48 h; Potency, µM (doses to about 46.2 µM), for the others: top-dose activity change, negative = growth inhibition, most hits filed as inhibitors; 420,000 tested, 12% active; AID 686979, 2013; further: potency means the concentration at half of the fitted maximal effect; nearly all actives have a fitted effect of over 55% in size
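Chicken DT40 Tdp1-/- cells complemented with human TDP1, 400 cells/well, exposed to compounds plus 20 nM camptothecin for at least 48 h at 37 C; viability read as ATP content by CellTiter-Glo luminescence.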
HT1080NT lethal: qHTS for induction of synthetic lethality in tumor cells producing 2HG: qHTS for the HT-1080-NT fibrosarcoma cell line | HT-1080-NT fibrosarcoma viability, CellTiter-Glo ATP luminescence, 48 h | Potency, µM (titrated, usually from 46.1 µM), for inactives: top-dose activity, negative = less viability, hits mostly cytotoxic | 360,000 tested, 1.6% active;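 further: NT is the 2HG producing partner of a matched IDH1 knockdown line; potency means the concentration at half of the fitted maximal effect; 0% = DMSO-treated cells and -100% = media-only wells without cells; nearly all actives have a fitted effect of over 55% in size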
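Viability by CellTiter-Glo luminescence after 48 h compound exposure at 37C of HT-1080-NT cells (750/well, RPMI, 5% FBS). % activity scaled between DMSO wells and medium-only wells, then curve-fitted and categorized by curve class.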
IL1B secr inh: qHTS for Inhibitors of Inflammasome Signaling: IL-1-beta AlphaLISA Primary Screen; THP-1 LPS/ATP IL-1B secretion, AlphaLISA, 16 h; active compounds read low; activity change, % at 57.5 µM; 360,000 tested, 4.7% active; AID 743279, 2014; in the data active means activity change below about -50%; inconclusive means mostly about -30% to -49%
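THP-1 cells pretreated 1 hr with compounds (up to 57.5 uM final), then stimulated with LPS (250 ng/mL final) plus ATP (1.25 mM final); secreted IL-1B measured by AlphaLISA after 16 hr, decreased signal indicating inhibition.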
DT40 TDP1 no CPT: qHTS for Inhibitors of human tyrosyl-DNA phosphodiesterase 1 (TDP1): qHTS in cells in absence of CPT. 420,000 tested, 15% active. DT40 Tdp1-/- hTDP1 cells, no CPT, ATP luminescence, 48 h. Potency, µM (doses to about 46.2 µM), for the others: at the highest dose activity change, negative = growth inhibition, actives largely listed as inhibitors; further: potency means the concentration at half of the fitted maximal effect; nearly all actives have a fitted effect of over 55% in size
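DT40 Tdp1-/-;hTDP1 cells, no CPT (DMSO vehicle only), 400 cells/well; compounds pin-transferred; ≥48 hr, 37 °C; CellTiter-Glo 30 min RT dark, luminescence read.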
* marks the source's active call; other numbers are inactive results; u = inconclusive; x = not tested or not shown; [ ] = another dose, or the depositor's remark. Sampled rows, rich in hits. Any-hit rate of the full collection: about 19%. Unless noted, the call rests on the fitted dose curve; in most records, active means well fitted curve in the direction sought with a large enough effect; inconclusive means small, poorly fitted or top-dose-only effect, or another doubt; inactive means no such curve, though single readings can be large; an effect the other way counts as inactive or inconclusive. Unless noted, on the % scale 0 is the no-effect control and ±100 the full control effect.

SMILES | HT1080 IDH1KD tx | TDP1 cell CPT | HT1080NT lethal | IL1B secr inh | DT40 TDP1 no CPT
Cc1cccc(NC(=O)CC2S/C(=N/c3nccs3)N(C)C2=O)c1 (configuration not stated) | 1% | -16% | 6% | 8 | -19%
N#CCC(=O)N/N=C/c1cccc(Oc2ccccc2)c1 | -16% | 0% | -13% | 16 | -12%
Cc1nc2ncccn2c1-c1csc(Nc2ccccc2)n1 | -10% | 16µM* | 0% | -1 | 18µM*
C/C(=N\NC(=O)c1nnn(-c2nonc2N)c1-c1ccc2c(c1)OCO2)c1cccs1 | -14% | 1.6µM* | -2% | 8 | u
O=S(=O)(Nc1ncccn1)c1ccc(NC(=S)N2CCN(c3cccc(C(F)(F)F)c3)CC2)cc1 | -2% | -2% | -16% | 8 | -15%
O=C(/C=C/c1ccc(F)cc1)NC(=S)NNC(=O)c1cnccn1 | -19% | 3.7µM* | -14% | 78 | 3.3µM*
Fc1cnc(N/N=C/c2ccc(-c3ccc(Br)cc3)o2)nc1N1CCOCC1 | -10% | 11% | 1% | 50 | 3%
O=C(CC[C@H]1O[C@@H](n2ccc(=O)[nH]c2=O)[C@H](O)[C@@H]1O)NCc1cccc2ccccc12 | 0% | -5% | 16% | 30 | -9%
Cc1csc(SCC(=O)Nc2ccc(F)cc2Cl)n1 | -1% | 2% | -3% | 5 | u
O=C(CSc1nnnn1-c1ccc(O)cc1)c1cc2ccccc2o1 | -3% | 13µM* | 2% | 5 | u
COc1c(/C=N/Nc2nc(N3CCCCC3)nc(N3CCCCC3)n2)cccc1[N+](=O)[O-] | 1% | u | 15% | -17 | u
Cc1cccc(CCNC(=O)C2CCCN(S(=O)(=O)c3ccc4c(c3)oc(=O)n4C)C2)c1 (configuration not stated) | x | u | x | x | -21%
C=CCc1cc(Cl)ccc1OCCNCCN1CCOCC1 | -12% | u | -25% | u | -27%
COc1ccccc1N1CCN(C2=NS(=O)(=O)c3ccccc32)CC1 | -3% | -26% | 2% | 19 | u
O=C(N/N=C/c1ccc([N+](=O)[O-])o1)c1sc2ccccc2c1Cl | u | 23µM* | -24% | -78* | 26µM*
CN(C)c1ccc(/C=C/c2ccnc3ccc([N+](=O)[O-])cc23)cc1 | x | 11µM* | x | x | u
CCCNC(=O)C1(C)CCCN(Cc2ccsc2)C1 (configuration not stated) | 29% | -12% | 20% | 0 | 2%
Cc1nn(-c2ccc3ccccc3c2)c(=O)c2ccccc12 | -18% | u | -4% | 44 | 16µM*
CC1Cc2ccccc2N1C(=O)CSc1nn2c(=O)c(C(C)(C)C)nnc2s1 (configuration not stated) | u | u | u | -96* | u
CCC(C)[C@H](NC(=O)Nc1ccc(C)cc1C)C(=O)O (some centres not stated) | 6% | 12µM* | 2% | 10 | -61%
CC(=O)c1ccc(OCc2ccc(C(=O)c3ccccc3)cc2)cc1 | -24% | 10µM* | -30% | -61* | 8.2µM*
CC(C)C[C@H]1CN([C@@H](Cc2ccccc2)CN2CCC[C@H]2CN2C(=O)C(=O)NC[C@@H]2Cc2ccc(O)cc2)C(=O)C(=O)N1CC1CCCCCC1 | u | u | u | -89* | 16µM*
Cc1ncc(C(O)c2ccccc2)n1Cc1ccccc1 (configuration not stated) | -2% | u | -6% | 15 | 23µM*
CCN(CC)S(=O)(=O)c1ccc(C(=O)Nc2nc3c(Cl)cc(Cl)cc3s2)cc1 | x | u | x | x | 16µM*
Cc1ccc2nc(N3CCN(C(=O)c4ccco4)CC3)c3nncn3c2c1 | 12% | u | 8% | -9 | 16µM*
SMILES | HT1080 IDH1KD tx | TDP1 cell CPT | HT1080NT lethal | IL1B secr inh | DT40 TDP1 no CPT
CC(C(=O)Nc1ccccc1-c1ccccc1)N1CCCCC1 (configuration not stated) | 4% | -5% | 4% | 25 | u
Cc1ccc(OCC(=O)Nc2ccc(OCc3cc(=O)n4ccsc4n3)cc2)cc1C | x | -29% | x | x | u
COC(=O)[C@@]12CCCCN1[C@H](c1ccc(-c3ccccc3)cc1)[C@H]1C(=O)N(C)C(=O)[C@H]12 | 18% | u | 8% | 9 | u
O=C(CNC(=O)c1ccc(F)cc1)N/N=C/c1cc(Br)ccc1OC(=O)/C=C/c1ccco1 | u | 9.2µM* | u | 149 | 2.6µM*
O=C(CSc1nccc(=O)[nH]1)Nc1cc(C(F)(F)F)ccc1N1CCOCC1 | -1% | -11% | -3% | 20 | -10%
COc1ccc(C(=O)OCCc2sc[n+](CC(=O)c3ccccc3)c2C)cc1 | -18% | u | -21% | -55* | u
COc1cc(OC)c(NS(=O)(=O)c2c(C)[nH]c(=O)[nH]c2=O)cc1Cl | 5% | 0% | 3% | -3 | 11%
COC(=O)c1sccc1NC(=O)c1c(F)c(F)c(F)c(F)c1F | u | u | 18µM* | -102* | u
O=C1c2ccccc2C(Nc2ccc(F)c(Cl)c2)N1c1ccccn1 (configuration not stated) | -18% | 16µM* | 0% | -13 | u
CCCOc1ccc(OC(=O)c2c(-c3ccccc3Cl)noc2C)cc1 | x | -11% | x | x | -14%
C=CCn1c(=O)c2ccccc2n2c(SCC(=O)NC(C)C)nnc12 | 8% | -4% | 6% | -3 | 11%
O=C(c1cn(C2CCCN(Cc3cc(Cl)ccc3O)C2)nn1)N1CCCCC1 (configuration not stated) | x | 8%[9.04 µM] | x | x | -12%
CCN(CC)CCCNc1nc2ccccc2c2nc(-c3ccncc3)nn12 | 16µM* | u | u | -102* | 21µM*
COc1ccccc1N1CCN(C(CNC(=O)c2ccc3c(c2)OCO3)c2cccnc2)CC1 (configuration not stated) | -18% | u | -11% | 7 | u
O=C(Nc1ccc(N2CCOCC2)cc1)c1ccc([N+](=O)[O-])o1 | 5.2µM* | 5.2µM* | 7.3µM* | -96* | 12µM*
Cc1cc(-c2ccc(S(=O)(=O)NCc3ccc(F)cc3)cc2)on1 | -3% | u | -1% | -4 | -10%
NC(=O)CSc1nnc(Cc2cccs2)n1C1CCCCC1 | 2% | 0% | 5% | 1 | 22%

Bioassay records: PubChem, National Center for Advancing Translational Sciences (NCATS)
